# Test results from PubChem BioAssay (NCATS).
# Inconclusive results are not listed. The source made the active and inactive calls. The call rests on the fitted dose curve; in most records, active means well fitted cell-killing curve with a large enough effect; inconclusive means small, poorly fitted or top-dose-only effect, or effect the other way; inactive means no such curve, though single readings can be large or run the other way.
# Experiment: Viability qHTS for spleen associated tyrosine kinase inhibitor (SYKi) naive MV4-11 cells (AID 1963823); further: nearly all actives have a fitted effect of over 40% in size
# Conditions: MV4-11 AML viability, CellTiter-Glo luminescence, 72 h; series mostly up to 45 µM; viability (% of control): at the top concentration
# How it was run: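 Luminescence from CellTiter-Glo, developed 10 min at room temperature, gave viability of MV4-11 cells never exposed to SYK inhibitor. Cells (500/well) had been incubated with compounds for 72 hr under standard culture conditions.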
# Potency means the concentration at half of the fitted maximal effect.
Compound,viability (% of control),Potency
COc1cc(C(CO)C(OC2OC(CO)C(O)C(O)C2O)c2ccc(O)c(OC)c2)ccc1O (configuration not stated),67.3% [at 17.3 µM] (inactive),
CCC[C@@H](NC(=O)N1C(=O)C(CC)(CC)[C@@H]1Oc1ccc(C(=O)N2CCN(C)CC2)cc1)c1ccc2c(c1)OCO2,,18.4 µM (active)
CC1=CC2/C=C(\C)CCC(O)C(=O)C(O)CC(=O)C23C(=O)NC(CC(C)C)C3C1C (configuration not stated),,10 µM (active)
CC(C)=CCC/C(C)=C/CO[C@@H]1O[C@H](CO[C@@H]2O[C@@H](CO)[C@H](O)[C@H]2O)[C@@H](O)[C@H](O)[C@H]1O,81.6% [at 17.3 µM] (inactive),
COc1cc(/C=C/C(=O)OC2CC(C)=C(C(=O)O)/C2=C/CO[C@@H]2O[C@H](CO)[C@@H](O)[C@H](O)[C@H]2O)ccc1O (some centres not stated),84.5% [at 17.3 µM] (inactive),
C=C1CC[C@@H]2[C@](C)(CO)[C@H](O)CC[C@@]2(C)[C@@H]1C/C=C1/C(=O)OCC1O (some centres not stated),,2.91 µM (active)
CNc1nc(-c2ccc3c(N)n[nH]c3c2)cc(N2C[C@@H](C(=O)NC3CCCCC3)CC[C@H]2C)n1,,5.25 µM (active)
NCC(=O)O,81.9% [at 17.3 µM] (inactive),
CC1(C)CCC2(C(=O)OC3OCC(O)C(O)C3O)CCC3(C)C(=CCC4C5(C)CC(O)C(OC6OC(COC7OCC(O)C(O)C7O)C(O)C(O)C6O)C(C)(C)C5CCC43C)C2C1 (configuration not stated),68.8% [at 9.25 µM] (inactive),
COc1ccc(/C=C/C(=O)O[C@@H]2[C@@H](O)[C@@H](O)[C@H](O[C@H]3[C@@H]4C=CO[C@@H](O[C@@H]5O[C@H](CO)[C@@H](O)[C@H](O)[C@H]5O)[C@@H]4[C@@]4(CO)O[C@@H]34)O[C@H]2C)cc1,71.8% [at 17.3 µM] (inactive),
Cc1ncc(Cl)cc1NCc1ccc(C(=O)NC(CC2CCCC2)C(=O)NC2CC2)s1 (configuration not stated),,20.6 µM (active)
CCc1ccc2nc(Nc3cc(Cc4ccccc4)nc(NC4CCC(O)CC4)n3)sc2c1 (configuration not stated),,8.33 µM (active)
O=C(OCC1=CC(O)C2C=CO[C@@H](O[C@@H]3O[C@H](CO)[C@@H](O)[C@H](O)[C@H]3O)C12)c1ccccc1 (some centres not stated),93.9% [at 17.3 µM] (inactive),
CCc1c(CC(N)=O)c2cc(OCCCP(=O)(O)O)ccc2n1Cc1ccccc1,84.9% (inactive),
O=C(NC1CCN(CCCCC2(C(=O)NCC(F)(F)F)c3ccccc3-c3ccccc32)CC1)c1ccccc1-c1ccc(C(F)(F)F)cc1,,2.59 µM (active)
C[C@H](NC(c1cccc2[nH]c(=O)c(=O)[nH]c12)P(=O)(O)O)c1ccc(Br)cc1 (some centres not stated),103% (inactive),
OC[C@H]1O[C@@H](Oc2ccccc2)[C@H](O)[C@@H](O)[C@@H]1O,76.3% (inactive),
CC1=CC(=O)CC(C)(CO)C1(O)/C=C/C(C)O[C@@H]1O[C@H](CO)[C@@H](O)[C@H](O)[C@H]1O (some centres not stated),96.5% [at 17.3 µM] (inactive),
C[C@@H]1Cc2c([nH]c3ccccc23)[C@@H](c2c(F)cc(/C=C/C(=O)O)cc2F)N1CC(C)(C)F,,23.5 µM (active)
O=C(/C=C/c1ccc(O)cc1)O[C@@H]1C[C@@](O)(C(=O)O)C[C@@H](O)[C@@H]1O,74.2% (inactive),
COc1cccc(-c2cn(-c3ccc(CCN4CCC(O)CC4)cc3)c3ncnc(N)c23)c1,,2.06 µM (active)
CO[C@H]1C=C2C(CC[C@H](O[C@@H]3O[C@H](CO)[C@@H](O)[C@@H](O)[C@H]3O)C2(C)C)[C@]2(C)CC[C@]3(C)C([C@H](C)C(O)C(C=C(C)C)O[C@@H]4O[C@H](CO)[C@@H](O)[C@@H](O)[C@H]4O)CC[C@@]3(C)C12 (some centres not stated),86.9% [at 9.25 µM] (inactive),
O=c1cc(NCCCN[C@@H]2CCOc3c(Br)cc(Br)cc32)[nH]c2ccsc12,,10.3 µM (active)
C[C@@H]1O[C@@H](O[C@H]2[C@H](O[C@H]3[C@H](O[C@H]4CC[C@@]5(C)C(CC[C@]6(C)C5CC=C5[C@@H]7CC(C)(C(=O)O)C[C@@H](O)[C@]7(C)CC[C@]56C)[C@@]4(C)CO)O[C@H](C(=O)O)[C@@H](O)[C@@H]3O)O[C@H](CO)[C@H](O)[C@@H]2O)[C@H](O)[C@H](O)[C@H]1O (some centres not stated),58.7% [at 9.25 µM] (inactive),
C=C1CCC2(OC1)OC1CC3C4CC=C5CC(O)CC(O[C@@H]6OC[C@@H](O)[C@H](O)[C@H]6O)C5(C)C4CCC3(C)C1(O)C2C (some centres not stated),75.6% [at 17.3 µM] (inactive),
C=C1C(=O)OC2/C=C(\COC(C)=O)CC/C=C(\C=O)CC(OC(=O)CC(C)C)C12 (configuration not stated),,1.26 µM (active)
Cc1ccc([C@@H]2O[C@H](CO)[C@@H](O)[C@H](O)[C@H]2O)cc1Cc1ccc(-c2ccc(F)cc2)s1,,18.6 µM (active)
